Screening results deposited in PubChem by several laboratories.
MEKK2 mut-MEK5 = signal of MEK5 binding to mutant human MEKK2 PB1 domain; bead flow cytometry, Alexa488-MEK5 binding to MEKK2 mutant; percent response, % at 10 µM; 0.35% of 290,000 active; AID 1530; in the data active means percent response above about 24%, passing the limit was not always enough
PREPL inh = human PREPL enzyme inhibition. recombinant PREPL, fluorescence polarization activity-based probe. inhibition, % at 5.96 µM. 0.68% of 320,000 active; in the data active means inhibition above about 43%;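 further: 0% = enzyme with DMSO and 100% = wells lacking enzyme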
MEKK2wt PB1 HTS = raises or lowers MEK5 binding to wildtype human MEKK2 PB1 domain; Q9Y2U5; bead flow cytometry, Alexa488-MEK5 binding to MEKK2 WT; actives lie on both sides; binding response (% of control), % at 10 µM; 1.1% of 290,000 active; AID 1531; in the data active means binding response below about 67% or above about 130%
ATG4B inhibitor = blocks human ATG4B protease cleavage of LC3 substrate; 0.51% of 340,000 active; inhibition, % at 8.33 µM; Q9Y4P1; ATG4B cleavage of LC3-PLA2, NBD-HPC fluorescence, 1 h; in the data active means inhibition above about 40%
MEKK3 PB1 HTS = modulators (inhibitors or enhancers) of MEK5 binding to human MEKK3 PB1 domain; Q99759; bead-based flow cytometry, Alexa488-MEK5 binding to MEKK3; actives lie on both sides; 0 = blocked by unlabeled MEK5, 100 = vehicle; 1.4% of 290,000 active; binding response (% of control), % at 10 µM;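 active means binding response more than 3 SD above or below the average of its plate-row segment, actives on both sides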;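 further: Alexa488 bead fluorescence after subtracting the streptavidin-only scavenger bead signal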
Target sequence (Q99759 whole entry, looked up, the tested form may be a part): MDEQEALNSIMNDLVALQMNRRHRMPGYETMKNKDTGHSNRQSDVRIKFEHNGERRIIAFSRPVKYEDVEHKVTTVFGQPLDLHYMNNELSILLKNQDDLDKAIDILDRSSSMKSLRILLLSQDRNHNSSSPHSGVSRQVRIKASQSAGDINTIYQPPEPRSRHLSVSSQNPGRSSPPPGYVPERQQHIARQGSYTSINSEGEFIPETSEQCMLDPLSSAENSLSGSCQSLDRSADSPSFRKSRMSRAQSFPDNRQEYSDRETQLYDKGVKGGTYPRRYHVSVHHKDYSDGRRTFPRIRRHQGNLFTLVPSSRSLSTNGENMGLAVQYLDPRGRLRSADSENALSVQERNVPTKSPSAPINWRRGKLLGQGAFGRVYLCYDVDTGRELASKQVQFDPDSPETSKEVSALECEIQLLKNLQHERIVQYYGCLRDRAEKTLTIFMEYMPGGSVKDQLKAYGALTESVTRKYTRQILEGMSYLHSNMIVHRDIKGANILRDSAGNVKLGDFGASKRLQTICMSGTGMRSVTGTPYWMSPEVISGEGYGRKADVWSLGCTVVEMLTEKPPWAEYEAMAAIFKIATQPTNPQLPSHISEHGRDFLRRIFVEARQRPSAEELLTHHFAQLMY
UBC13 inh = inhibitors of human UBC13 polyubiquitin chain formation | P61088 | TR-FRET | inhibition, % at 20 µM | 0.47% of 330,000 active | AID 485273; in the data active means inhibition above about 45%, passing the limit was not always enough
MEKK2wt confirm = raises or lowers MEK5 binding to wildtype human MEKK2, retest. binding response (% of control), % at 10 µM. bead flow cytometry, Alexa488-MEK5 binding to MEKK2 WT; actives lie on both sides. shares compounds with MEKK3 PB1 HTS. 2.4% of 5,900 active; in the data active means binding response below about 16% or above about 210%; inactive means in between
MEKK2mut confirm = signal of MEK5 binding to mutant human MEKK2, retest | percent response, % at 10 µM | bead flow cytometry, Alexa488-MEK5 binding to MEKK2 mutant | shares compounds with MEKK3 PB1 HTS | 2% of 5,900 active; in the data active means percent response mostly above about 71%, no sharp cut-off; inactive means mostly below about 38%;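 further: higher means compound restores mutant binding toward wildtype level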
MEKK3 confirm = MEKK3-MEK5 PB1 inhibition, single concentration confirmation; shares compounds with MEKK3 PB1 HTS; bead flow cytometry, Alexa488-MEK5 binding to MEKK3; stronger effect = lower value; binding response (% of control), % at 10 µM; 1.8% of 5,900 active;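 active means binding response below 72% of control, or above a set upper limit, though filed actives all read lower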;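 further: 100% = DMSO only wells and 0% = binding blocked by excess unlabeled MEK5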
* hit, by the source's call; [ ] = dose if it differs, or a comment. Hits are enriched below; roughly 3.1% of the tested compounds scored in any of these assays.

`Cc1nn(C)cc1C(C(=O)NC1CCCCC1)N(Cc1ccccc1Cl)C(=O)c1cnccn1` (stereo unspecified) gave MEKK2 mut-MEK5 -9, PREPL inh -2, MEKK2wt PB1 HTS 98, ATG4B inhibitor -8, MEKK3 PB1 HTS 99 and UBC13 inh -4.
O=C(CC1C[C@H](C(=O)N2CCCCC2)[C@@]2(CCc3ccccc3)c3[nH]c4ccccc4c3CCN2C1=O)NCCc1ccccn1 (stereo partly specified) was read as ATG4B inhibitor -15.
Screening COC(=O)c1ccc(N2C(=O)Nc3ccccc3N2O)cc1 returned MEKK2 mut-MEK5 -31, PREPL inh -2, MEKK2wt PB1 HTS 53, ATG4B inhibitor 2, MEKK3 PB1 HTS 50*[inhibitor], UBC13 inh 1, MEKK2wt confirm 99, MEKK2mut confirm -3 and MEKK3 confirm 103.
O=C(Nc1nccs1)c1ccc(-c2ccc(Cl)cc2)o1 was read as MEKK2 mut-MEK5 -26, PREPL inh -18, MEKK2wt PB1 HTS 3.0*[inhibitor], ATG4B inhibitor -2, MEKK3 PB1 HTS 3.0*[inhibitor], UBC13 inh 25, MEKK2wt confirm 105, MEKK2mut confirm 0 and MEKK3 confirm 99.
Screening O=C(NCCN1CCCCCC1)C1CCN(S(=O)(=O)N2CCOCC2)CC1 returned MEKK2 mut-MEK5 39*, PREPL inh -2, MEKK2wt PB1 HTS 131, ATG4B inhibitor -8, MEKK3 PB1 HTS 107, UBC13 inh -1, MEKK2wt confirm 139, MEKK2mut confirm 27 and MEKK3 confirm 112.
`COc1cccc(C2CC(c3ccc(C(C)C)cc3)n3nc(N)nc3N2)c1` (stereo unspecified) gave MEKK2 mut-MEK5 -4, PREPL inh 11, MEKK2wt PB1 HTS 93, ATG4B inhibitor 1, MEKK3 PB1 HTS 95 and UBC13 inh 11.
NC(N)=N/N=C/c1ccc(OCc2ccccc2Cl)cc1 was read as MEKK2 mut-MEK5 49*, PREPL inh 14, MEKK2wt PB1 HTS 208*, ATG4B inhibitor 20, MEKK3 PB1 HTS 111, UBC13 inh 74*, MEKK2wt confirm 209*, MEKK2mut confirm 45 and MEKK3 confirm 103.
`COc1ccc(-c2ccc(SCC(=O)N3c4ccccc4CC3C)nn2)cc1OC` (stereo unspecified) gave MEKK2 mut-MEK5 9, PREPL inh -30, MEKK2wt PB1 HTS 117, ATG4B inhibitor -8, MEKK3 PB1 HTS 122*, UBC13 inh -7, MEKK2wt confirm 107, MEKK2mut confirm 2 and MEKK3 confirm 100.
`NC(=O)CC[C@H](NC(=O)c1ccc(Cl)cc1)C(=O)NNC(=O)COc1cccc(Br)c1` gave PREPL inh -14, ATG4B inhibitor -10 and UBC13 inh 4.
`Clc1cccc(CNCCCSc2ncccn2)c1` gave MEKK2 mut-MEK5 27*, PREPL inh 2, MEKK2wt PB1 HTS 139*, ATG4B inhibitor -3, MEKK3 PB1 HTS 114, UBC13 inh -2, MEKK2wt confirm 126, MEKK2mut confirm 19 and MEKK3 confirm 111.
`C#CCOCCOCCOCCNc1nc(N2CCOCC2)nc(N2CCN(C(=O)[C@H](C)n3cc(CCCN=C(N)N)nn3)CC2)n1` gave MEKK2 mut-MEK5 5, PREPL inh 5, MEKK2wt PB1 HTS 2.0*[inhibitor], ATG4B inhibitor 1, MEKK3 PB1 HTS 1.0*[inhibitor], UBC13 inh 11, MEKK2wt confirm 107, MEKK2mut confirm 2 and MEKK3 confirm 98.
Screening COc1ccc(C2CC(c3ccccc3)Nc3nc(N)nn32)cc1 (stereo unspecified) returned MEKK2 mut-MEK5 -10, PREPL inh 34, MEKK2wt PB1 HTS 84, ATG4B inhibitor 7, MEKK3 PB1 HTS 90 and UBC13 inh -8.
`CCN(CCn1cccn1)C(=O)CCc1nnc(CCCc2ccccc2)o1` gave MEKK2 mut-MEK5 active, PREPL inh 3, MEKK2wt PB1 HTS 151*, ATG4B inhibitor -3, MEKK3 PB1 HTS 131*, UBC13 inh 0, MEKK2wt confirm 101, MEKK2mut confirm 14 and MEKK3 confirm 102.
`CC(=O)C[C@@H](O)CC(=O)[C@@H]1OC(=O)[C@H](C)C/C=C\Cc2ccccc21` gave PREPL inh 6, ATG4B inhibitor 10 and UBC13 inh -17.
Screening O=[N+]([O-])c1cccc(-c2cc3cccc[n+]3cc2-c2cccc([N+](=O)[O-])c2)c1 returned MEKK2 mut-MEK5 4, PREPL inh 25, MEKK2wt PB1 HTS 102, ATG4B inhibitor 6, MEKK3 PB1 HTS 101 and UBC13 inh -6.
For COC(=O)c1cc(CNC(=O)c2ccccc2OCc2c(C)noc2C)ccc1OC the results were MEKK2 mut-MEK5 -4, PREPL inh 6, MEKK2wt PB1 HTS 92, ATG4B inhibitor 2, MEKK3 PB1 HTS 96 and UBC13 inh -6.
Screening CCCN1CCN(C(=O)CCc2nnc3ccc(N4CCN(c5cccc(OC)c5)CC4)nn23)CC1 returned MEKK2 mut-MEK5 3, PREPL inh 27, MEKK2wt PB1 HTS 103, ATG4B inhibitor -13, MEKK3 PB1 HTS 99 and UBC13 inh 7.
N=c1n(CC(=O)c2ccc(Br)s2)c2ccccc2n1Cc1ccccc1 was read as MEKK2 mut-MEK5 39, PREPL inh -18, MEKK2wt PB1 HTS 158*, ATG4B inhibitor 3, MEKK3 PB1 HTS 102, UBC13 inh 18, MEKK2wt confirm 145, MEKK2mut confirm 11 and MEKK3 confirm 100.
Screening CC(=O)c1ccc(-c2cc([C@H]3[C@H]4C=CC[C@@H](C)[C@@H]4C(=O)N3Cc3ccccc3)ccc2F)cc1 returned MEKK2 mut-MEK5 2, PREPL inh 20, MEKK2wt PB1 HTS 87, ATG4B inhibitor -5, MEKK3 PB1 HTS 94 and UBC13 inh -6.
`COc1ccc(C)cc1S(=O)(=O)NC(C)C(=O)NC1CC1` (stereo unspecified) gave MEKK2 mut-MEK5 1, PREPL inh 11, MEKK2wt PB1 HTS 97, ATG4B inhibitor -3, MEKK3 PB1 HTS 94 and UBC13 inh -6.
CCN(CC)C(=O)CC(c1cc(OC)c(OC)c(OC)c1)c1c(OC)cc(OC)c2ccc(=O)oc12 (stereo unspecified) was read as MEKK2 mut-MEK5 2, PREPL inh -1, MEKK2wt PB1 HTS 151*, ATG4B inhibitor -9, MEKK3 PB1 HTS 123, UBC13 inh -3, MEKK2wt confirm 101, MEKK2mut confirm -6 and MEKK3 confirm 100.
Screening Cc1ccc(OC(F)F)c(NC(=O)Nc2cccc(C(F)(F)F)c2)c1 returned MEKK2 mut-MEK5 55*, PREPL inh 12, MEKK2wt PB1 HTS 203*, ATG4B inhibitor 27, MEKK3 PB1 HTS 108, UBC13 inh -1, MEKK2wt confirm 134, MEKK2mut confirm 6 and MEKK3 confirm 103.
